Shown are actives, neighbours in structure and some others; about 2.2% of the full set was active somewhere.
PAX8 inh HTS = inhibitors of PAX8-driven TPO luciferase reporter, primary screen, RMG-I cells, single concentration; SteadyGlo, 24 h; inhibition, % at 12.6 µM; 1.2% of 360,000 active;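 active = mean replicate inhibition at least 60% with every replicate also reaching 60%; inconclusive = only one of the two criteria is met; inactive = mean below 60% and not all replicates reaching 60%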;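 also: luciferase light reporting Pax8 driven TPO promoter activity; plate controls were median of neutral control wells for no effect and mitoxantrone controls for full effect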
Shn3 inh set2 = reduction of Shn3 3'UTR firefly luciferase signal, primary screen, Schnurri-3 inhibitor project, cell-based, Clone20 osteoblasts, set 2; Clone20 osteoblast Shn3 3'UTR firefly luciferase, 24 h; 0.52% of 360,000 active; inhibition, % at 12.5 µM;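 active = mean inhibition of at least 75% with every replicate also reaching 75%; inconclusive = mean inhibition at least 75% but some replicate below; inactive = mean inhibition below 75%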;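 also: 0% = median of neutral control wells and 100% = pilot-screen positive control compound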
EBV LMP1 NFkB = EBV LMP1-driven NF-kappaB luciferase reporter inhibitors, primary screen, cell-based, luminescence, single point. LMP1-induced NF-kappaB luciferase reporter cells. inhibition, % at 12.5 µM. 0.69% of 350,000 active. AID 504558, 2011; in the data active = inhibition above about 41%; inconclusive = no clear call, values can overlap the other calls;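 also: 0% = neutral control wells and 100% = reference inhibitor control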
EWS-Fli block = EWS/Fli-driven NR0B1 reporter inhibitors, primary screen, A673 cells, NR0B1 luciferase, luminescence, MLPCN library; inhibition, % at 12.6 µM; 0.67% of 350,000 active; AID 651661, 2012; viability-normalised;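 active = mean inhibition of at least 50% after viability correction, with every replicate also passing that limit; inconclusive = mean reaches 50% but only one of two replicates passes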;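 also: firefly luciferase signal divided by Alamar Blue viability fluorescence both relative to DMSO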
LGR2 antag = inhibitors of bursicon-induced LGR2 CRE-luciferase signal, primary screen, cell-based, HEK293, CRE-luciferase reporter, bursicon stimulation; 0.35% of 380,000 active; inhibition, % at 9.99 µM; AID 720647, 2013; bursicon-stimulated, 4 h;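 active = drop in luminescence signal, shown as inhibition above about 50% in the replicate tests, limit read from the data, passing the limit was not always enough; inconclusive = probably only some replicates passing the limit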;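 also: agonist challenge used bursicon conditioned medium at about half maximal strength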
MITF TRPM1 inh = inhibitors of MITF-dependent TRPM1 promoter reporter, primary screen, cell-based, SK-MEL-5, single point, luciferase; SK-MEL-5 TRPM1 promoter luciferase, 24 h; inhibition, % at 12.5 µM; 0.83% of 330,000 active; AID 488899, 2010;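 active = mean inhibition across replicates of 60% or more, whatever share of single replicates reaches that level; inconclusive = some that reach 60%, reason not given; inactive = mean inhibition across replicates below 60%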
The depositor's hits bear a star; ? = inconclusive; · = not tested or not shown.

SMILES	PAX8 inh HTS	Shn3 inh set2	EBV LMP1 NFkB	EWS-Fli block	LGR2 antag	MITF TRPM1 inh
CC[C@H](CO)Nc1nc(Nc2cccc(Cl)c2)c2ncn(C(C)C)c2n1	77.7*	40.7	-14.3	4.5	57.7*	32.3
CCCN(CCC)c1ncnc2nc[nH]c12	-28.3	6.9	48.0*	-9.2	25.2	·
O=C(Nc1ccc(F)cc1)N1CCCCN2[C@H](CO)[C@@H](c3ccc(C#Cc4ccccc4)cc3)[C@@H]2C1	24.4	·	·	7.4	1.0	·
C=CC[n+]1c(-c2ccc(C)cc2)csc1Nc1c(C)n(C)n(-c2ccccc2)c1=O	1.6	21.0	-2.8	7.1	2.2	2.7
CCN1/C(=C/c2ccc3cccc(C)c3[n+]2CC)Sc2ccccc21	·	50.6	-3.0	·	31.4	72.2*
C=CCC[C@H](Cc1ccc(F)cc1)C(=O)OC[C@H](Cc1c[nH]c2ccccc12)NC(=O)[C@H](CC=C)CC(=O)N(CCO)Cc1ccccc1	97.4*	82.8	0.6	23.2	33.2	13.2
C[C@@H]1CN([C@@H](C)CO)C(=O)Cc2cc(NC(=O)Cc3ccccc3)ccc2O[C@@H]1CN(C)S(=O)(=O)c1cn(C)cn1	-13.0	·	·	0.5	-1.5	·
CO[C@H]1CN(C)C(=O)c2cc(NS(C)(=O)=O)ccc2OC[C@@H](C)N(C(=O)c2ccc3c(c2)OCO3)C[C@@H]1C	-6.4	·	·	3.1	1.9	·
Cn1c2ccccc2c(=O)c2cc(C#Cc3cccc(N)c3)ccc21	·	-94.5	52.4*	·	·	-80.4
C[C@H](CO)N1C[C@H](C)[C@H](CN(C)Cc2ccc(F)cc2)Oc2ncc(-c3cccc(C#N)c3)cc2C1=O	·	·	·	2.3	·	·
COc1cc(NC(=O)c2cc(-c3ccccc3Cl)on2)cc(OC)c1OC	8.8	23.7	5.5	61.6*	13.5	28.2
C[C@@H]1CCCCO[C@H](CN(C)C(=O)Nc2cccc3ccccc23)[C@@H](C)CN([C@@H](C)CO)C(=O)c2cc(NC(=O)CCCN(C)C)ccc2O1	-12.3	·	·	2.6	2.3	·
C[C@@H]1CCCCO[C@@H](CN(C)S(C)(=O)=O)[C@H](C)CN([C@H](C)CO)C(=O)c2cc(NC(=O)Nc3ccccc3)ccc2O1	5.3	·	·	-5.7	-1.4	·
N#CC1=C(N)OC2=C(C(=O)CCC2)C12C(=O)N1CCCc3cccc2c31 (configuration not stated)	·	15.7	84.2*	·	·	12.3
C[C@@H]1CN([C@H](C)CO)C(=O)c2cc(NC(=O)Nc3cccc4ccccc34)ccc2O[C@H]1CN(C)CC1CCCCC1	·	·	·	22.1	-16.5	·
COCCn1c(SCCN2CCOCC2)nc2c1c(=O)[nH]c(=O)n2C	-16.7	-29.5	76.5*	2.1	-3.9	-0.5
CC(=O)N1c2ccc(S(=O)(=O)N3CCC(C(=O)Nc4cccc(F)c4)CC3)cc2CC1C (configuration not stated)	16.9	86.4*	1.3	·	-23.6	12.7
C[C@H](CO)N1C[C@H](C)[C@H](CN(C)CC2CC2)Oc2ncc(C#CC3(O)CCCC3)cc2C1=O	·	·	·	-5.4	7.4	·
COc1ccc(S(=O)(=O)N(C)C[C@H]2Oc3c(NC(=O)Nc4ccc(C(F)(F)F)cc4)cccc3C(=O)N([C@@H](C)CO)C[C@H]2C)cc1	105.8*	·	·	14.7	-8.7	·
C[C@@H]1CCCCO[C@H](CN(C)S(=O)(=O)c2cn(C)cn2)[C@@H](C)CN([C@H](C)CO)C(=O)c2cc(NC(=O)C3CCCCC3)ccc2O1	-18.8	·	·	-6.1	6.4	·
COC(=O)C1=C(C)N(Cc2cccc(C(F)(F)F)c2)C(=NCc2ccc(C(F)(F)F)cc2)NC1c1cccc(F)c1 (configuration not stated)	73.8*	·	·	48.7	·	·
CC1CCC(C(C)C)C(OC(=O)COC(=O)c2ccc(N)cc2)C1 (configuration not stated)	10.5	0.8	9.8	·	14.3	13.6
O=C(CN1CCOCC1)NCC[C@@H]1CC[C@H](NC(=O)Nc2ccccc2)[C@@H](CO)O1	5.6	·	·	3.5	1.6	·
O=C(Nc1ccc(Cc2ccncc2)cc1)c1ccc([N+](=O)[O-])o1	?	98.3*	-25.3	15.3	-4.1	45.1
C[C@H]1CN([C@@H](C)CO)S(=O)(=O)c2ccc(C#Cc3ccncc3)cc2O[C@H]1CN(C)C(=O)C1CCCCC1	75.7*	·	·	6.4	-7.7	·
SMILES	PAX8 inh HTS	Shn3 inh set2	EBV LMP1 NFkB	EWS-Fli block	LGR2 antag	MITF TRPM1 inh
CN(C)c1ccc(C=c2c3ccccc3n3c2cc(-c2ccccc2)[n+]3C)cc1	95.0*	?	38.9	-10.1	91.1*	94.8*
CCCCC(=O)NC(c1ccccc1)c1ccc2cccnc2c1O (configuration not stated)	87.3*	93.0*	47.9*	35.5	27.0	64.9*
COc1cc(N(C)C)ccc1C=c1c2ccccc2n2c1cc(-c1ccccc1)[n+]2C	88.3*	94.6*	1.8	36.0	79.2*	110.5*
O=C1C(Nc2ccccc2)=C/C(=N/S(=O)(=O)c2cccs2)c2ccccc21	·	97.3*	86.6*	·	·	95.0*
O=S(=O)(c1ccc(N=C2NN=C(c3cc(F)ccc3F)CS2)cc1)N1CCOCC1	89.8*	80.4	9.0	36.7	-16.6	15.0
Cn1cnc([N+](=O)[O-])c1Oc1cccc2ccccc12	14.7	-13.0	-8.8	·	20.5	49.2
C[C@H](CO)N1C[C@H](C)[C@@H](CN(C)C(=O)Nc2ccc(C(F)(F)F)cc2)OCCCC[C@H](C)Oc2ccc(NS(=O)(=O)c3ccc(Cl)cc3)cc2C1=O	69.3*	·	·	1.8	36.7	·
COc1ccc(NC(=O)N(C)C[C@H]2Oc3ncc(C#C[C@H](C)O)cc3C(=O)N([C@@H](C)CO)C[C@H]2C)cc1	·	·	·	-15.7	-1.8	·
COc1ccc(S(=O)(=O)Nc2ccc3c(c2)C(=O)N([C@H](C)CO)C[C@@H](C)[C@H](CN(C)Cc2ccc(Oc4ccccc4)cc2)O3)cc1	55.3	·	·	31.2	1.4	·
CCCCSc1nnc(-c2ccccc2N)c(=O)[nH]1	·	-35.9	-22.6	-89.6	-74.1	-26.0
CCNC(=O)C[C@H]1CC[C@@H](NS(=O)(=O)c2ccc(F)cc2)[C@@H](CO)O1	-15.6	·	·	-1.9	-7.6	·
Oc1ccc(Nc2nc3ccccc3nc2Nc2ccc(O)cc2)cc1	·	55.3	15.4	·	·	65.8*
COc1ccc(NC(=O)Nc2ccc3c(c2)[C@H]2C[C@@H](CC(=O)N4CCCCC4)O[C@H](CO)[C@H]2O3)cc1	23.0	·	·	0.4	-1.2	·
NS(=O)(=O)c1ccc(NC(=O)c2ccccc2Cl)cc1	-11.1	4.5	2.6	·	·	-8.5
O=C(c1ccccc1)N1CCSC1=S	13.1	-0.9	27.1	·	·	-2.4
CC(=O)Nc1cccc(-c2cc(NC=O)c3ncc(-c4cccc(C(C)=O)c4)n3c2)c1	81.4*	-57.0	·	19.2	-6.5	·
Cc1ccc2nc(-c3ccncc3)c(Nc3ccccc3)n2c1	65.2*	11.7	-30.6	10.5	1.0	2.4

Screens (PubChem BioAssay)
